HT1080NT lethal: qHTS for induction of synthetic lethality in tumor cells producing 2HG: qHTS for the HT-1080-NT fibrosarcoma cell line | HT-1080-NT fibrosarcoma viability, CellTiter-Glo ATP luminescence, 48 h | Potency, µM (titrated, usually from 46.1 µM), usual class: cytotoxic | 360,000 tested, 1.6% active | AID 686970, 2013;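 further: NT is the 2HG producing partner of a matched IDH1 knockdown line; nearly all actives have a fitted effect of over 55% in size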
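HT-1080-NT fibrosarcoma cells (2HG-overproducing), 750 cells/well in RPMI with 5% FBS, dosed after 2 h and incubated 48 h at 37C. CellTiter-Glo luminescence normalized to DMSO and no-cell wells; concentration-response curves fitted and classed.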
TDP1 cell noCPT: qHTS for Inhibitors of human tyrosyl-DNA phosphodiesterase 1 (TDP1): qHTS in cells in absence of CPT | DT40 Tdp1-/- hTDP1 cells, no CPT, ATP luminescence, 48 h | AID 686978, 2013 | Potency, µM (doses to about 46.2 µM), most hits filed as inhibitors | 420,000 tested, 15% active; further: nearly all actives have a fitted effect of over 55% in size
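Camptothecin absent (DMSO only). Human TDP1-complemented DT40 knockout cells, 400 cells/well, 37 °C for minimum 48 hr; ATP measured via CellTiter-Glo, 30 min dark incubation, luminescence.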
TDP1 cell CPT: qHTS for Inhibitors of human tyrosyl-DNA phosphodiesterase 1 (TDP1): qHTS in cells in presence of CPT. chicken DT40 Tdp1-/-;hTDP1 cells + 20 nM CPT, ATP luminescence, 48 h. AID 686979, 2013. Potency, µM (titrated, usually from 46.2 µM), most hits filed as inhibitors. 420,000 tested, 12% active; further: nearly all actives have a fitted effect of over 55% in size
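Cell growth measured by CellTiter-Glo luminescence after a minimum 48 h, 37 C compound exposure with 20 nM CPT in Tdp1-knockout DT40 cells stably expressing hTDP1, seeded 400/well; qHTS titration format.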
HT1080 IDH1KD tx: qHTS for induction of synthetic lethality in tumor cells producing 2HG: qHTS for the HT-1080-IDH1KD cell line. HT-1080 IDH1 knockdown viability, ATP luminescence, 48 h. Potency, µM (titrated, usually from 46.1 µM), usual class: cytotoxic. 360,000 tested, 2% active
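Assay cells: HT-1080 with IDH1 knockdown, 750 per well, RPMI/5% FBS. Exposure: 48 h at 37 °C following 2 h pre-incubation. Read: CellTiter-Glo luminescence; fitted concentration-response, curve class assigned.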
IL-1B inflam inh: qHTS for Inhibitors of Inflammasome Signaling: IL-1-beta AlphaLISA Primary Screen; 360,000 tested, 4.7% active; AID 743279, 2014; activity change, % at 57.5 µM; THP-1 LPS/ATP IL-1B secretion, AlphaLISA, 16 h; hits give low values; in the data active means activity change below about -50%; inconclusive means mostly about -30% to -49%
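Secreted IL-1B measured by AlphaLISA bead assay after 16 h compound exposure of THP-1 cells; compounds (final up to 57.5 uM) added 1 h before LPS (250 ng/mL) and ATP (1.25 mM) stimulation; lower signal means less secretion.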
Hits are given with their value. Rows were chosen to be rich in hits. Some 19% of all compounds tested hit in one or more screens of this group. Unless noted, the call rests on the fitted dose curve; in most records, active means well fitted curve in the direction sought with a large enough effect; inconclusive means small, poorly fitted or top-dose-only effect, or another doubt; inactive means no such curve, though single readings can be large; an effect the other way counts as inactive or inconclusive.

How did CC1Cc2cc(S(=O)(=O)N3CCC(C(=O)Nc4ccccn4)CC3)ccc2N1C(=O)C1CCC1 (configuration not stated) do in these assays?
HT1080NT lethal: inconclusive; TDP1 cell noCPT: 21µM; TDP1 cell CPT: 18µM; HT1080 IDH1KD tx: inactive; IL-1B inflam inh: inconclusive

How did CCOc1cc(CNCCSc2nnnn2-c2ccccc2)cc(Cl)c1OC do in these assays?
TDP1 cell noCPT: 20.6µM; TDP1 cell CPT: inconclusive

What do the screens show for `CCNc1nc(N2CCCC2)nc(N2CCCC2)n1`?
HT1080NT lethal: inactive; TDP1 cell noCPT: inconclusive; TDP1 cell CPT: inconclusive; HT1080 IDH1KD tx: inactive; IL-1B inflam inh: inactive

How did COc1ccc(S(=O)(=O)N(C)C[C@H]2Oc3ccc(NC(=O)Nc4ccc5c(c4)OCO5)cc3C(=O)N([C@H](C)CO)C[C@@H]2C)cc1 do in these assays?
HT1080NT lethal: inactive; TDP1 cell noCPT: inconclusive; TDP1 cell CPT: 21µM; HT1080 IDH1KD tx: inactive; IL-1B inflam inh: inactive

Results for C[C@@H]1CN([C@H](C)CO)C(=O)CCCn2nncc2CO[C@@H]1CN(C)C(=O)Nc1ccnc(N2CCOCC2)c1 ?
HT1080NT lethal: inactive; TDP1 cell noCPT: inactive; TDP1 cell CPT: inactive; HT1080 IDH1KD tx: inactive; IL-1B inflam inh: inactive

Results for O=C(N/N=C/c1sc(N2CCOCC2)nc1-c1ccccc1)c1cccc(S(=O)(=O)N2CCCC2)c1 ?
HT1080NT lethal: inactive; TDP1 cell noCPT: 4.6µM; TDP1 cell CPT: 2.6µM; HT1080 IDH1KD tx: inconclusive; IL-1B inflam inh: inactive

What do the screens show for `CCOc1ccccc1NC(=O)c1c(NC(=O)c2cccc(C)c2)sc2c1CCCC2`?
TDP1 cell noCPT: 23µM; TDP1 cell CPT: inconclusive

How did Cc1ccc(C(=O)N/N=C/c2ccc(-c3cccc(Cl)c3)o2)cn1 do in these assays?
HT1080NT lethal: 25.9µM; TDP1 cell noCPT: 14.6µM; TDP1 cell CPT: 14.6µM; HT1080 IDH1KD tx: inconclusive; IL-1B inflam inh: inactive

Results for O=S(=O)(NCC(c1ccco1)N1CCOCC1)c1ccc(F)cc1 (configuration not stated) ?
TDP1 cell noCPT: inactive; TDP1 cell CPT: inactive

What do the screens show for `CSC(SC)=C(C#N)C(=O)c1ccccc1`?
HT1080NT lethal: inconclusive; TDP1 cell noCPT: 2.6µM; TDP1 cell CPT: 2.1µM; HT1080 IDH1KD tx: 21µM; IL-1B inflam inh: -89

Results for CCOC(=O)[C@H]1[C@H]2COc3ccc(OC)cc3[C@@H]2N2C(=O)c3cc(OC)ccc3NC(=O)[C@@]12C ?
HT1080NT lethal: inactive; TDP1 cell noCPT: inactive; TDP1 cell CPT: inactive; HT1080 IDH1KD tx: inactive; IL-1B inflam inh: inactive

Results for COc1ccc(OC)c(C(C)NC(C)=O)c1 (configuration not stated) ?
HT1080NT lethal: inactive; TDP1 cell noCPT: inactive; TDP1 cell CPT: inactive; HT1080 IDH1KD tx: inactive; IL-1B inflam inh: inactive

How did CC1(c2nnnn2Cc2ccccc2)CCC(=O)N1Cc1ccco1 (configuration not stated) do in these assays?
HT1080NT lethal: inactive; TDP1 cell noCPT: inactive; TDP1 cell CPT: inactive; HT1080 IDH1KD tx: inactive; IL-1B inflam inh: inactive

How did NC(N)=N/N=C/c1ccc(OCc2ccccc2Cl)cc1 do in these assays?
HT1080NT lethal: 13µM; TDP1 cell noCPT: 13µM; TDP1 cell CPT: 15µM; HT1080 IDH1KD tx: 16µM; IL-1B inflam inh: -103

How did COc1ccccc1-n1c(SCC(=O)N(C)C)nnc1-c1ccco1 do in these assays?
HT1080NT lethal: inactive; TDP1 cell noCPT: inconclusive; TDP1 cell CPT: inactive; HT1080 IDH1KD tx: inactive; IL-1B inflam inh: inactive

Results for CCOC(=S)SCC(=O)Nc1ncc(C)s1 ?
HT1080NT lethal: inconclusive; TDP1 cell noCPT: 23.1µM; TDP1 cell CPT: inconclusive; HT1080 IDH1KD tx: 18.4µM; IL-1B inflam inh: -97.6

How did COc1cc(C2CC(=O)c3cnc(N)nc3C2)cc(OC)c1OC (configuration not stated) do in these assays?
HT1080NT lethal: inactive; TDP1 cell noCPT: inactive; TDP1 cell CPT: inactive; HT1080 IDH1KD tx: inactive; IL-1B inflam inh: inactive

How did CC1=C(/C=C/C(C)=N\NC(=O)c2ccncc2)C(C)(C)CCC1 do in these assays?
HT1080NT lethal: inactive; TDP1 cell noCPT: inconclusive; TDP1 cell CPT: inconclusive; HT1080 IDH1KD tx: inactive; IL-1B inflam inh: inactive

Results for Cc1noc(C)c1S(=O)(=O)Nc1ccc2c(c1)C(=O)N([C@H](C)CO)C[C@H](C)[C@H](CN(C)S(=O)(=O)c1ccc(Cl)cc1)OCCCC[C@@H](C)O2 ?
HT1080NT lethal: inactive; TDP1 cell noCPT: inconclusive; TDP1 cell CPT: inconclusive; HT1080 IDH1KD tx: inconclusive; IL-1B inflam inh: inactive

What do the screens show for `COC(=O)c1ccccc1NC(=O)Cn1cnc2cc(C)c(C)cc21`?
HT1080NT lethal: inactive; TDP1 cell noCPT: 23.1µM; TDP1 cell CPT: 14.6µM; HT1080 IDH1KD tx: inactive; IL-1B inflam inh: inactive

How did O=C(Cn1c(=O)n2ncnc2c2c3c(sc21)CCCC3)c1ccccc1 do in these assays?
HT1080NT lethal: inactive; TDP1 cell noCPT: inconclusive; TDP1 cell CPT: 23.1µM; HT1080 IDH1KD tx: inactive; IL-1B inflam inh: inactive

Results for CCOCc1c(C(=O)Nc2ccc(OC)nc2)oc2ccccc12 ?
HT1080NT lethal: inactive; TDP1 cell noCPT: 18µM; TDP1 cell CPT: inactive; HT1080 IDH1KD tx: inactive; IL-1B inflam inh: inactive

What do the screens show for `O=C(CSc1nc2c([nH]c3ccccc32)c(=O)n1-c1ccc(Cl)cc1)N1CCCCCC1`?
TDP1 cell noCPT: 21µM; TDP1 cell CPT: inconclusive

Results for CCC(=O)/C=C1\Sc2ccc(OC)cc2N1CCO ?
HT1080NT lethal: inconclusive; TDP1 cell noCPT: inactive; TDP1 cell CPT: inactive; HT1080 IDH1KD tx: inactive; IL-1B inflam inh: inactive

What do the screens show for `Cc1cc(C(=O)O/N=C(\N)c2ccc(C(C)(C)C)cc2)no1`?
HT1080NT lethal: inactive; TDP1 cell noCPT: inactive; TDP1 cell CPT: inactive; HT1080 IDH1KD tx: inactive; IL-1B inflam inh: inactive

Results for Cc1cc(C)nc(SCC(=O)Nc2nc(-c3ccccc3)c(-c3ccccc3)o2)n1 ?
HT1080NT lethal: inactive; TDP1 cell noCPT: 23.1µM; TDP1 cell CPT: inconclusive; HT1080 IDH1KD tx: inactive; IL-1B inflam inh: inactive

Results for O=c1[nH]cccc1-c1nc2ccccc2n1Cc1cccc(F)c1 ?
HT1080NT lethal: inactive; TDP1 cell noCPT: inactive; TDP1 cell CPT: inactive; HT1080 IDH1KD tx: inactive; IL-1B inflam inh: inactive

How did O=Cc1c(OCc2ccccc2)ccc2ccccc12 do in these assays?
HT1080NT lethal: inactive; TDP1 cell noCPT: inactive; TDP1 cell CPT: inactive; HT1080 IDH1KD tx: inactive; IL-1B inflam inh: inactive
